Screening results as filed in PubChem BioAssay.
Only some compounds are listed: those with a hit (about 5% of all), similar ones and a draw of the others.
SENP6 block = SENP6 protease inhibitors, primary screen, biochemical, luminescence, uHTS; Sentrin-specific protease 6 (Homo sapiens), Q9GZR1; 330,000 tested, 1.8% active; inhibition, % at 10 µM; Recombinant SENP6 catalytic domain, aminoluciferin luminescence;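 active = inhibition above about 50% at the single tested dose, limit read from the data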
AHR activator = AHR activators, primary screen, cell-based, luminescence, luciferase reporter, human | AHR-responsive luciferase reporter cells | activation, % at 5 µM | AID 2796, 2010 | 320,000 tested, 2.5% active | Aryl hydrocarbon receptor (Homo sapiens), P35869; in the data active = activation above about 47%
Target sequence (P35869 whole entry, looked up): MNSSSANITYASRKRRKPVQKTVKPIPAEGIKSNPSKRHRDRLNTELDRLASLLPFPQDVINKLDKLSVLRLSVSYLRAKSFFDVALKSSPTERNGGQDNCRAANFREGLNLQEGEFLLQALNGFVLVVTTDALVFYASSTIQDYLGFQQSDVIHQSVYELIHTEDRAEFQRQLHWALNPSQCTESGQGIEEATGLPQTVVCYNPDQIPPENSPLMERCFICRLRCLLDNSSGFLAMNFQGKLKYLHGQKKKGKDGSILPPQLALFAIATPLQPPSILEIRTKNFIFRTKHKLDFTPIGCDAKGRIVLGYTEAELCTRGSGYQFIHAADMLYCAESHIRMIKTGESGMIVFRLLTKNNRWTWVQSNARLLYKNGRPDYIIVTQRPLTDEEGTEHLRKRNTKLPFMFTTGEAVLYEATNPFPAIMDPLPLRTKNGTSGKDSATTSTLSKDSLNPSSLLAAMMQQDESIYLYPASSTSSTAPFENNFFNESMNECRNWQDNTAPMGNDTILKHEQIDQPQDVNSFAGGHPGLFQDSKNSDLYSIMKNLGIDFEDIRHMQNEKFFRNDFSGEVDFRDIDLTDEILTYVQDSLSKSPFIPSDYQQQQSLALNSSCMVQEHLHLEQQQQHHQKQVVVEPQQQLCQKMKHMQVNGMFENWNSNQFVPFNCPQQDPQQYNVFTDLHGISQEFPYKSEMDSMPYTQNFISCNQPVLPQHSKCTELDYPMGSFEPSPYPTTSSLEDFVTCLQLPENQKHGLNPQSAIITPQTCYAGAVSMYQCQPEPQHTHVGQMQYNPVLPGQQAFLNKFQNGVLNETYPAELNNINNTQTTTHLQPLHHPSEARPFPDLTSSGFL
SENP7 block = SENP7 protease inhibitors, primary screen, biochemical, luminescence, uHTS. 330,000 tested, 1.5% active. recombinant SENP7, Z-RLRGG-aminoluciferin luminescence, 40 min. Sentrin-specific protease 7 (Homo sapiens), Q9BQF6. inhibition, % at 5 µM;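 active = inhibition above about 50% at the single test dose, limit read from the data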
SENP8 block-1 = SENP8 protease inhibitors, primary screen, biochemical, luminescence. AID 2540, 2010. inhibition, % at 10 µM. 330,000 tested, 1.2% active. Sentrin-specific protease 8 (Homo sapiens), Q96LD8. purified SENP8, Z-RLRGG-aminoluciferin cleavage; in the data active = inhibition above about 50%
EBI2 block = EBI2 receptor antagonists, beta-arrestin recruitment, primary screen, cell-based, luminescence, 7a,25-OHC stimulation, uHTS; 7a,25-OHC stimulated; inhibition, % at 5 µM; 360,000 tested, 0.81% active; in the data active = inhibition above about 38%;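 also: enzyme fragment complementation signal reports receptor beta-arrestin coupling in cells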
SENP8 block-2 = human SENP8 protease inhibitors, primary screen, biochemical, fluorescence, Nedd8 protein substrate, uHTS; Sentrin-specific protease 8 (Homo sapiens), Q96LD8; AID 602440, 2012; recombinant SENP8; 360,000 tested, 0.64% active; inhibition, % at 20 µM; in the data active = inhibition mostly above about 40%, no sharp cut-off; inactive = mostly below about 27%
Numbers stand for hits.

How did CC(=O)c1cccc(Nc2nc(N3CCOCC3)nc(N3CCOCC3)n2)c1 do in these assays?
SENP6 block: inactive; AHR activator: inactive; SENP7 block: inactive; SENP8 block-1: inactive; EBI2 block: inactive; SENP8 block-2: inactive

What do the screens show for `Cn1c(/C(C#N)=C/Nc2ccccn2)nc2ccccc21`?
SENP6 block: inactive; AHR activator: 118; SENP7 block: inactive; SENP8 block-1: inactive; EBI2 block: inactive; SENP8 block-2: inactive

Results for COc1ccc([N+](=O)[O-])cc1NC(=O)C(C)N(C)Cc1ccc(Br)cc1 (stereo unspecified) ?
SENP6 block: inactive; AHR activator: inactive; SENP7 block: inactive; SENP8 block-1: inactive; EBI2 block: inactive; SENP8 block-2: inactive

What do the screens show for `CCN(CC)C(=O)COc1ccc2oc(C)c(C(=O)OC(C)C)c2c1`?
SENP6 block: inactive; AHR activator: 67; SENP7 block: inactive; SENP8 block-1: inactive; EBI2 block: inactive; SENP8 block-2: inactive

What do the screens show for `CC(=O)NC(c1cccs1)c1cc([N+](=O)[O-])c2cccnc2c1O` (stereo unspecified)?
AHR activator: inactive; EBI2 block: inactive; SENP8 block-2: 45

How did Cn1cnc([N+](=O)[O-])c1Cl do in these assays?
SENP6 block: inactive; AHR activator: inactive; SENP7 block: inactive; SENP8 block-1: inactive; EBI2 block: inactive; SENP8 block-2: inactive

What do the screens show for `CCc1nnc(NS(=O)(=O)c2ccc(NCc3cc(Cl)cc(Cl)c3O)cc2)s1`?
SENP6 block: inactive; AHR activator: inactive; SENP7 block: inactive; SENP8 block-1: inactive; EBI2 block: inactive; SENP8 block-2: inactive

Results for O=C1N(CCCCN2C(=O)C3(OCCO3)c3ccccc32)c2ccccc2C12OCCO2 ?
SENP6 block: inactive; AHR activator: 60; SENP7 block: inactive; SENP8 block-1: inactive; EBI2 block: inactive; SENP8 block-2: inactive

Results for O=C(Nc1c(-c2ccc3c(c2)OCO3)[nH][nH]c1=O)c1cnccn1 ?
EBI2 block: inactive; SENP8 block-2: inactive

How did CCCCn1nnnc1C(c1ccccc1)N1CCN(CCN2CCOCC2)CC1 (stereo unspecified) do in these assays?
EBI2 block: inactive; SENP8 block-2: inactive

What do the screens show for `Cn1c(=O)c2c(ncn2CC(O)CNc2cccc(Cl)c2)n(C)c1=O` (stereo unspecified)?
SENP6 block: inactive; AHR activator: inactive; SENP7 block: inactive; SENP8 block-1: inactive; EBI2 block: inactive; SENP8 block-2: inactive

Results for CCN(CC)C(=O)Cn1nnc(-c2ccc(S(C)(=O)=O)cc2)n1 ?
SENP6 block: inactive; AHR activator: inactive; SENP7 block: inactive; SENP8 block-1: inactive; EBI2 block: inactive; SENP8 block-2: inactive

How did OCCN1CCN(c2ncnc3c2ncn3[C@H]2CN(Cc3ccc4c(c3)OCO4)C[C@@H](CO)O2)CC1 do in these assays?
EBI2 block: inactive; SENP8 block-2: inactive

Results for CC(C)C(=O)Nc1nc2cc3c(cc2s1)OCO3 ?
SENP6 block: inactive; AHR activator: 66; SENP7 block: inactive; SENP8 block-1: inactive; EBI2 block: inactive; SENP8 block-2: inactive

Results for CC(=O)c1c(C)[nH]c(C(=O)Nc2cccc(C(F)(F)F)c2)c1C ?
SENP6 block: inactive; AHR activator: inactive; SENP7 block: inactive; SENP8 block-1: inactive; EBI2 block: inactive; SENP8 block-2: inactive

Results for Cc1ccc(Cl)cc1N1CCN(C(=O)CN(c2ccccc2)S(=O)(=O)N(C)C)CC1 ?
SENP6 block: inactive; AHR activator: inactive; SENP7 block: inactive; SENP8 block-1: inactive; EBI2 block: inactive; SENP8 block-2: inactive

What do the screens show for `O=C(O)c1ccc(NC2=C(n3nnc4ccccc43)C(=O)c3ccccc3C2=O)cc1`?
SENP6 block: inactive; AHR activator: inactive; SENP7 block: inactive; SENP8 block-1: inactive; EBI2 block: inactive; SENP8 block-2: 55

What do the screens show for `Fc1ccc(CO/N=C2\CCCc3nonc32)cc1`?
SENP6 block: inactive; AHR activator: inactive; SENP7 block: inactive; SENP8 block-1: inactive; EBI2 block: inactive; SENP8 block-2: inactive

What do the screens show for `Cc1ccc(C(=O)O)cc1NC(=O)Nc1ccc2c(c1)OCO2`?
SENP6 block: inactive; AHR activator: inactive; SENP7 block: inactive; SENP8 block-1: inactive; EBI2 block: inactive; SENP8 block-2: inactive

How did CCOc1cccc(/C=C/c2ccc3cccc(O)c3n2)c1OC do in these assays?
SENP6 block: inactive; AHR activator: 76; SENP7 block: inactive; SENP8 block-1: inactive; EBI2 block: inactive; SENP8 block-2: inactive

Results for CCOC(=O)c1nn(-c2ccccc2C)c(=O)c(C#N)c1C ?
SENP6 block: inactive; AHR activator: inactive; SENP7 block: inactive; SENP8 block-1: inactive; EBI2 block: inactive; SENP8 block-2: inactive

How did CCN(CC)C(=O)CSc1nnc2c3ccccc3n(C)c2n1 do in these assays?
SENP6 block: inactive; AHR activator: inactive; SENP7 block: inactive; SENP8 block-1: inactive; EBI2 block: inactive; SENP8 block-2: inactive

How did C/C(=N\Nc1ncc(Cl)cc1Cl)c1ccccn1 do in these assays?
EBI2 block: 56; SENP8 block-2: inactive

How did C/C(=N\Nc1nc2ccccc2[nH]1)c1ccc(C)o1 do in these assays?
SENP6 block: inactive; AHR activator: 77; SENP7 block: inactive; SENP8 block-1: inactive; EBI2 block: inactive; SENP8 block-2: inactive

Results for CCC(=O)Nc1ccc(C(=O)COC(=O)CCN2C(=O)C3CC=CCC3C2=O)cc1 (stereo unspecified) ?
SENP6 block: inactive; AHR activator: inactive; SENP7 block: inactive; SENP8 block-1: inactive; EBI2 block: inactive; SENP8 block-2: inactive

How did C/C(=N\Nc1ccc(C)c(Cl)c1)c1cccnc1 do in these assays?
SENP6 block: inactive; AHR activator: 54; SENP7 block: inactive; SENP8 block-1: inactive; EBI2 block: inactive; SENP8 block-2: inactive

How did Clc1ccc(-c2nc3cnccn3c2NC2CCCC2)cc1 do in these assays?
SENP6 block: inactive; AHR activator: 51; SENP7 block: inactive; SENP8 block-1: inactive; EBI2 block: inactive; SENP8 block-2: inactive

How did O=C(Oc1ccc(Cl)c2cccnc12)c1ccco1 do in these assays?
SENP6 block: inactive; AHR activator: inactive; SENP7 block: inactive; SENP8 block-1: inactive; EBI2 block: 58; SENP8 block-2: inactive

Results for C[n+]1cc(C(=O)N2CCCCC2)ccc1/C=C/c1c[nH]c2ccccc12 ?
SENP6 block: inactive; AHR activator: inactive; SENP7 block: inactive; SENP8 block-1: inactive; EBI2 block: inactive; SENP8 block-2: inactive

How did Cc1ccc(OCC(=O)NCc2cccs2)cc1 do in these assays?
SENP6 block: inactive; AHR activator: inactive; SENP7 block: inactive; SENP8 block-1: inactive; EBI2 block: inactive; SENP8 block-2: inactive

Results for COc1ccc(-c2c(-c3ccsc3)oc3ccc(N4CCOCC4)cc23)cn1 ?
SENP6 block: inactive; AHR activator: 58.7; SENP7 block: inactive; SENP8 block-1: inactive; EBI2 block: inactive; SENP8 block-2: inactive
